Test results: PubChem BioAssay (NCATS)
Where “and” joins values, the source holds several entries; their conditions need not be identical. Identical values can stand only once. Records with an inconclusive call do not appear. Calls of active or inactive are those of the source. The call rests on the fitted dose curve.

Test: qHTS Assay for Lipid Storage Modulators (AID 1519); on activity change, negative = inhibition: on the % scale 0 is the no-effect control and ±100 the full control effect
Details: Drosophila S3 cells, BODIPY lipid droplet/cell ratio, laser cytometry, cells loaded with oleic acid
Description: NIH Molecular Libraries Probe Production Centers Network [MLPCN]
NIH Chemical Genomics Center [NCGC]
Assay Submitter (PI): Beller, Mathias; Max-Planck-Institut fur Biophysikalische Chemie
NCGC Assay Overview: Storing lipids as a reservoir for energy or the anabolism of elementary metabolites is a common feature of probably all cells and is conserved from bacteria to humans. The universal cellular lipid storage organelle is the so-called lipid storage droplet (LD). Although ubiquitous, LDs share a simple structure composed of a hydrophobic core that harbors the storage lipids, which is shielded by a droplet-specific phospholipid monolayer to which proteins are attached. The current model of LD biogenesis involves an incorporation of the lipid core into the membrane leaflets of the endoplasmic reticulum (ER) followed by a subsequent budding-like maturation of a LD, which ultimately pinches off. Once released, LD volume can increase by localized lipogenesis or fusion of existing droplets. Storage lipids are re-mobilized enzymatically by lipase activity. Lipase regulation in the adipocyte is heavily studied and involves multiple components including catecholamine signaling, the LD-associated proteins Perilipin and comparative gene identification-58 (CGI-58) and at least two lipases named hormone sensitive lipase (HSL) and adipocyte triglyceride lipase (ATGL). LD regulation outside of the adipocyte is poorly understood and only few components are known. However, there is an urgent need to learn more about ectopic fat depots as mislocalized storage of lipids, for example in the liver or muscle, is an eminent health problem associated with insulin resistance or the metabolic syndrome. We developed a laser-scanning cytometer assay to enable 1,536-well screening and combined the results of the small molecules screen with an RNAi database based on lipid storage.
NCGC Assay Protocol Summary:
We dispensed 4 uL of cells at 1.25 x 10^6 cells/mL into LoBase Aurora COC 1,536-well plates (black walled, clear bottom) with a bottle-valve solenoid-based dispenser (Aurora) to obtain 5,000 cells/well. Triacsin C (Sigma-Aldrich T-4540), an inhibitor of long-chain fatty acyl CoA synthetase that blocks synthesis of triglycerides, was used as a positive control for lipid under-storage. A total of 23 nL of compound solution of different concentrations were transferred to the assay plates using a Kalypsys pin tool equipped with a 1,536-pin array containing 10-nL slotted pins (FP1S10, 0.457-mm diameter, 50.8 mm long; V&P Scientific). One microliter of oleic acid (400 uM) was added, and the plate was lidded with stainless steel rubber gasket lined lids containing pinholes. […] Fluorescence was detected by excitation of the fluorophores with a 488-nm laser on an Acumen Explorer (TTP Lab Tech). The total intensity in channel 1 (500-530 nm) reflected lipid droplet accumulation. […] The ratio of the total intensity in PMT channel 1 over total intensity of channel 3 was also calculated. Percent activity was computed relative to an internal control (100% inhibited lipid droplet deposition due to the presence of 20 uM Triacsin C), which was added to 32 wells/plate.

[1] = measured here: cell count channel max response
[2] = measured here: lipid channel max response

Structure (SMILES) | activity change, negative = inhibition (at 25.7 µM (top of the series)) | max response [1] | max response [2] | activity change, negative = inhibition (at 57.5 µM (top of the series))
Cc1cccc(N(C)C(=S)Oc2ccc3ccccc3c2)c1 | 1.79% (inactive) | -7.01% | -5.23% | 
NNC(=O)c1ccncc1 | -0.316% (inactive) | -8.98% | -8.54% | 
Nc1ccc(S(=O)(=O)Nc2ccccn2)cc1 | -0.611% (inactive) | -5.02% and 31.9% | -4.54% and 46.5% | 8.46% (inactive)
N[C@@H](Cc1ccc(O)c(O)c1)C(=O)O | -1.67% (inactive) | -2.41% | -4.9% | 
CCn1cc(C(=O)O)c(=O)c2cc(F)c(N3CCNCC3)cc21 | 0.231% (inactive) | -2.5% and 14.7% | -2.45% and 30% | 8.94% (inactive)
CNNCc1ccc(C(=O)NC(C)C)cc1 | 1.45% (inactive) | -0.816% | 0.0882% | 
CN(C)CCc1c[nH]c2ccc(CS(=O)(=O)N3CCCC3)cc12 |  | 19.2% | 27.5% | 5.82% (inactive)
OC(Cn1cncn1)(Cn1cncn1)c1ccc(F)cc1F |  | 12.6% | 26.4% | 11.9% (inactive)
CC(C)(C)NC(=O)[C@H]1CC[C@H]2[C@@H]3CC[C@H]4NC(=O)C=C[C@]4(C)[C@H]3CC[C@]12C |  | -43.7% | -42.5% | -0.33% (inactive)
CCCCS(=N)(=O)CCC(N)C(=O)O (stereo unspecified) |  | 23.2% | 33.5% | 7.27% (inactive)
CCN1CCCC1CNC(=O)c1cc(S(N)(=O)=O)ccc1OC (stereo unspecified) |  | 2.98% | 5.52% | 2.89% (inactive)
NC(=O)N1c2ccccc2CC(=O)c2ccccc21 |  | 10.2% | 19.4% | 6.03% (inactive)
O=c1oc2c(O)c(O)cc3c(=O)oc4c(O)c(O)cc1c4c23 |  | 18.5% | 32.6% | 8.32% (inactive)
